{"source": "PubChem BioAssay AID1851", "about": "(National Center for Advancing Translational Sciences (NCATS), 2009)", "note": "“And” between values parts separate entries of the source, which are not always exact repeats. Equal entries are not always repeated. Among all 16,000 compounds or so, about 2,600 (16%) were called active. Another 20% or so got no clear call; they are omitted. These entries were drawn from the full list. A number with no mark means an inactive call. Calls follow the shape of the dose curve; as a rule, active = well fitted curve in the direction sought with a large enough effect; inconclusive = small, poorly fitted or top-dose-only effect, or effect the other way; inactive = no such curve, though single readings can be large or run the other way. % is scaled to controls: 0 for no effect and ±100 for the full control effect."}
{"biological_target": "Cytochrome P450 2D6 (Homo sapiens) (UniProt P10635)", "sequence (P10635 whole entry, looked up)": "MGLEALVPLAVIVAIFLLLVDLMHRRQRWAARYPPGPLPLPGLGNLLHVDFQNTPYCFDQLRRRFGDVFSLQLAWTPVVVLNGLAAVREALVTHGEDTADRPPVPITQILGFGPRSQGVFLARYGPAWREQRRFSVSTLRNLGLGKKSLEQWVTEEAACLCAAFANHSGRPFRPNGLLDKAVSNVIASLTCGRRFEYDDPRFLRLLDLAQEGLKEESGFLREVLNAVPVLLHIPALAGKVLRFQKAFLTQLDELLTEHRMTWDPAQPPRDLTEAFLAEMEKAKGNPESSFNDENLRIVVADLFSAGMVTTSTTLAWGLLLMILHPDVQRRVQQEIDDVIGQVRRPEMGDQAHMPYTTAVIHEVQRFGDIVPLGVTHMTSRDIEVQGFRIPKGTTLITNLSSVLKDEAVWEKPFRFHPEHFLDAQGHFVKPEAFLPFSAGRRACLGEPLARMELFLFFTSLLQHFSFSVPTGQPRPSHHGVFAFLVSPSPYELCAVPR", "experiment": "Cytochrome panel assay with activity outcomes", "conditions": "recombinant CYP, pro-luciferin dealkylation, luminescence, p450-cyp2d6; series mostly up to 57.1 µM"}
{"smiles": "C=CCn1c(=O)c2c(nc(Br)n2Cc2ccccc2Cl)n(C)c1=O", "AC50": "inactive"}
{"smiles": "Nc1nc(Br)c2c(F)cccc2c1-c1ccc(F)cc1", "AC50": "inactive"}
{"smiles": "COC(=O)C(C)Sc1ccc2nnc(-c3ccc(F)cc3)n2n1", "note": "(stereo not drawn)", "AC50": "inactive"}
{"smiles": "CCn1c2ccccc2c2cnc(N=CN(C)C)c(C#N)c21", "AC50": "1.41 µM (active)"}
{"smiles": "N#CCCn1nnc2ccccc21", "AC50": "inactive"}
{"smiles": "CC(C)(N)C(=O)N[C@@H]1C(=O)N2[C@@H]1SC(C)(C)[C@H]2C(=O)O", "activity, negative = inhibition": "5.23% [at 11.4 µM]"}
{"smiles": "COc1cc(-c2nnc(COC(=O)c3c4c(nc5ccccc35)CCCC4)o2)cc(OC)c1OC", "AC50": "inactive"}
{"smiles": "CSc1c(-c2ccccc2)nc2ccc(Cl)cc2c1C(=O)O", "AC50": "inactive"}
{"smiles": "COc1cccc([C@@H]2Oc3ccc(OC)cc3/C(=N/OC[C@@H](C)[C@H](OCc3ccccc3)C(C)C)[C@@H]2O)c1", "activity, negative = inhibition": "0.0498% [at 11.4 µM]"}
{"smiles": "CO/N=C/c1ccc(N2CCN(C(=O)c3ccc(Cl)cc3Cl)CC2)c([N+](=O)[O-])c1", "AC50": "inactive"}
{"smiles": "O=C(O)CCCSc1nc2ccccc2s1", "activity, negative = inhibition": "-8.66% [at 11.4 µM]"}
{"smiles": "COc1ccccc1NC(=O)Cn1cncc1-c1ccc([N+](=O)[O-])cc1", "AC50": "inactive"}
{"smiles": "CC(Oc1ccccc1)C(=O)Nc1nc2c(s1)C(=O)CC(C)(C)C2", "note": "(stereo not drawn)", "AC50": "inactive"}
{"smiles": "CNc1ncnc2ccc(-c3ccccc3C#N)cc12", "AC50": "inactive"}
{"smiles": "Cc1cccc(CSCCNC(=O)c2ccc(N(C)S(=O)(=O)c3ccccc3)cc2)c1", "AC50": "3.98 µM (active)"}
{"smiles": "O=C1C[C@@H](O)[C@@H](O)[C@H]2[C@@H]3C(=O)N(c4cccc(Oc5ccccc5)c4)C(=O)[C@@H]3CC[C@H]12", "activity, negative = inhibition": "-10.1% [at 11.4 µM] and -0.87% [at 11.4 µM]"}
{"smiles": "Clc1ccc(-c2nnc(-c3cccc4ccccc34)o2)cc1Cl", "activity, negative = inhibition": "17.5% [at 11.4 µM]"}
{"smiles": "CN1CCN(NC(=O)c2ccccc2F)CC1", "AC50": "inactive"}
{"smiles": "Oc1cc2c(c(Cl)c1O)CCNC[C@H]2c1ccccc1", "AC50": "10 µM (active)"}
{"smiles": "CC(=O)OC[C@@H]1O[C@@H](O/N=C2/C[C@@H](O)[C@@H](O)[C@@H]3[C@H]4C(=O)N(c5ccc(F)cc5F)C(=O)[C@@H]4CC[C@H]23)[C@H](OC(C)=O)[C@H](OC(C)=O)[C@@H]1OC(C)=O", "AC50": "3.16 µM (active)"}
{"smiles": "c1cncc(-c2nnc3n2C2(CCCCC2)Cc2ccccc2-3)c1", "AC50": "inactive"}
{"smiles": "Cc1nc2c(ccc3nc(NC(=O)c4ccc5c(c4)OCCO5)sc32)s1", "AC50": "inactive"}
{"smiles": "CC(=O)c1ccc(N2CCC(c3cc(-c4ccc(Cl)cc4)n[nH]3)CC2)c([N+](=O)[O-])c1", "AC50": "inactive"}
{"smiles": "O=C(c1cnc(N2CCN(c3ncccn3)CC2)c2ccccc12)N1CCN(c2ccccn2)CC1", "AC50": "11.2 µM (active)"}
{"smiles": "CCCn1nnnc1NC(=O)c1ccc(C)cc1Cl", "AC50": "inactive"}
{"smiles": "CN[C@@H]1NC(=O)c2ccccc2N1Cc1ccc(F)cc1", "activity, negative = inhibition": "10.6% [at 11.4 µM]"}
{"smiles": "Cc1cccc(NC(=O)C23CCC(C)(C2Br)C3(C)C)c1", "note": "(stereo not drawn)", "AC50": "inactive"}
{"smiles": "N#Cc1cccc(-c2nccc(-n3ccnc3)n2)c1", "AC50": "12.6 µM (active)"}
{"smiles": "CCN1CCN(c2nc3c(c(=O)[nH]c(=O)n3C)n2CCCSc2ncccn2)CC1", "AC50": "inactive"}
{"smiles": "CN(C)CCN1C(=O)C(O)=C(C(=O)c2cc3ccccc3o2)C1c1ccccn1", "note": "(stereo not drawn)", "AC50": "inactive"}
{"smiles": "CCOC(=O)C1(S(=O)(=O)c2ccccc2)CCN(Cc2ccccc2)CC1", "AC50": "2 µM (active)"}
{"smiles": "O=C(O)CCSC1=NCCN1", "activity, negative = inhibition": "15.4% [at 11.4 µM]"}
{"smiles": "CCOC(=O)c1cc2c(=O)n3ccccc3nc2n(CCCOC)c1=NC(C)=O", "AC50": "inactive"}
{"smiles": "COc1ccc2c(c1)c(CC(=O)O)c(C)n2Cc1ccc(Cl)cc1", "AC50": "inactive"}
{"smiles": "COc1ccc(C(=O)N2CCC3(CC2)CN(C(=O)NC(C)C)C3)cc1", "AC50": "inactive"}
{"smiles": "COc1cc(CNCc2cccs2)cc(Br)c1OC", "AC50": "0.0562 µM (active)"}
{"smiles": "COc1ccc(N2CCN(CCNC(=O)c3c(C)cc(=O)oc3C)CC2)cc1", "AC50": "inactive"}
{"smiles": "COc1ccc(COc2ccsc2C(=O)Nc2ccc(Cl)c(Cl)c2)cc1", "AC50": "inactive"}
{"smiles": "c1ccc2c(N3CCNCC3)nc(-c3ccc4c(c3)OCO4)nc2c1", "AC50": "3.16 µM (active)"}
{"smiles": "C=CCn1c(C(C)NC(=O)c2ccccc2)n[nH]c1=S", "note": "(stereo not drawn)", "AC50": "inactive"}
{"smiles": "CN1C[C@H](c2ccccc2)C(O)([C@]2(c3ccccc3)CN(C)C[C@@H](c3ccccc3)C2=O)[C@H](c2ccccc2)C1", "note": "(stereo partly drawn)", "activity, negative = inhibition": "-18.6% [at 11.4 µM]"}
{"smiles": "FC(F)(F)c1nc(-c2ccncc2)ncc1-c1nnnn1-c1ccccc1", "AC50": "inactive"}
{"smiles": "c1ccc2c(CC3=NCCN3)cccc2c1", "AC50": "7.94 µM (active)"}
{"smiles": "O=C(O)Cc1ccc(O)c(O)c1", "AC50": "inactive"}
{"smiles": "Nc1c(-c2cccs2)cnn1-c1nc(-c2ccc(F)cc2)cs1", "AC50": "inactive"}
{"smiles": "CCCCN(C(=S)Nc1ccccc1)C1CCS(=O)(=O)C1", "note": "(stereo not drawn)", "AC50": "inactive"}
{"smiles": "Cc1ccccc1OCCNC(=S)Nc1ccccc1", "AC50": "inactive"}
{"smiles": "Cc1ccc2c(c1)nnn2C1CCN(CC(=O)N2c3ccccc3CC2C)CC1", "note": "(stereo not drawn)", "AC50": "25.1 µM (active)"}
{"smiles": "CCCn1c(CC)nc([N+](=O)[O-])c1S(=O)(=O)c1ccccc1", "AC50": "inactive"}
{"smiles": "COC(=O)C/C=C\\[C@@H](C)[C@@H](/C=N\\O[C@@H](C)c1cc(-c2c(C)cc(C)cc2C)no1)NS(=O)(=O)c1ccc(C)cc1", "activity, negative = inhibition": "10.9% [at 11.4 µM]"}
{"smiles": "CCC(Sc1ncccc1C(=O)O)C(=O)N1CCOCC1", "note": "(stereo not drawn)", "AC50": "inactive"}
{"smiles": "CCOC(=O)c1nnn(-c2nc(OC)nc(N3CCCCC3)n2)c1-c1ccccc1", "AC50": "17.8 µM (active)"}
{"smiles": "CCOC(=O)n1c(=O)n(Cc2c(Cl)cccc2Cl)c2ccccc21", "AC50": "inactive"}
{"smiles": "O=c1c(-c2cc(F)cc(F)c2)nc2cncnc2n1C1CC1", "AC50": "inactive"}
{"smiles": "CCOC(=O)Cc1cc(=O)n2[nH]c(C)c(-c3ccccc3)c2n1", "AC50": "inactive"}
{"smiles": "Cc1cc(/C=C(/C#N)C(=O)Nc2ccccc2)c(C)n1-c1cccnc1", "AC50": "inactive"}
{"smiles": "Cc1ccc(NC(=O)CCSc2nnc3ccccn23)cc1", "AC50": "inactive"}
{"smiles": "CNc1nc(C)cc(C)c1S(=O)(=O)c1ccc(Cl)cc1", "AC50": "inactive"}
